Assay outcomes deposited in PubChem by National Center for Advancing Translational Sciences (NCATS).
DT40 TDP1 CPT – DT40-hTDP1 cell growth loss with CPT; chicken DT40 Tdp1-/-;hTDP1 cells + 20 nM CPT, ATP luminescence, 48 h; Potency, µM (top dose mostly 46.2 µM), most hits filed as inhibitors; 12% of 420,000 active; note: nearly all actives have a fitted effect of over 55% in size
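Chicken DT40 Tdp1-/- cells stably complemented with human TDP1 were seeded at 400 cells/well in medium containing 20 nM camptothecin, exposed to pin-transferred compounds, and grown at 37 °C for at least 48 hr. Viability was read as ATP luminescence.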
ELG1 repair inh – inhibitors of ELG1-dependent DNA repair in HEK293T cells. 2.3% of 330,000 active. HEK293T ELG1-luciferase reporter, luminescence, 16 h; DNA damage induced by 5-fluorouridine. Potency, µM (series often up to 46.1 µM), usual class: inhibitors; note: nearly all actives have a fitted effect of over 55% in size
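5-Fluorouridine DNA damage + compound/DMSO, 2,000 cells/well, 16 h, 37 °C/5% CO2. ONE-Glo, 30 min RT, luminescence. Readout = decrease in reporter signal.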
IL-1B inflam inh – inflammasome signaling inhibition, IL-1 beta readout. THP-1 LPS/ATP IL-1B secretion, AlphaLISA, 16 h; hits give low values. activity change, % at 57.5 µM. 4.7% of 360,000 active. AID 743279; in the data active = activity change below about -50%; inconclusive = mostly about -30% to -49%
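Secreted IL-1B measured by AlphaLISA bead assay after 16 h compound exposure of THP-1 cells; compounds (final up to 57.5 uM) added 1 h before LPS (250 ng/mL) and ATP (1.25 mM) stimulation; lower signal means less secretion.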
HT1080NT lethal – kills 2HG-producing HT-1080-NT fibrosarcoma cells. 1.6% of 360,000 active. Potency, µM (doses to about 46.1 µM), usual class: cytotoxic. HT-1080-NT fibrosarcoma viability, CellTiter-Glo ATP luminescence, 48 h. AID 686970;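 note: NT is the 2HG producing partner of a matched IDH1 knockdown line; nearly all actives have a fitted effect of over 55% in size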
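750 cells/well, RPMI + 5% FBS; 2 h settle, compound pin-transfer, 48 h at 37 degrees C. CellTiter-Glo 10 min RT, luminescence. Normalized to DMSO and media-only wells.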
TDP1 cell noCPT – qHTS for Inhibitors of human tyrosyl-DNA phosphodiesterase 1 (TDP1): qHTS in cells in absence of CPT; DT40 Tdp1-/- hTDP1 cells, no CPT, ATP luminescence, 48 h; Potency, µM (highest dose often 46.2 µM), hits mostly inhibitors; 15% of 420,000 active; AID 686978, 2013; note: nearly all actives have a fitted effect of over 55% in size
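Luminescent ATP content (CellTiter-Glo) served as the growth readout. Knockout chicken DT40 cells expressing human TDP1 were exposed to compounds without camptothecin for a minimum 48 hr at 37 °C.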
HT1080 IDH1KD tx – kills HT-1080 cells with IDH1 knockdown; HT-1080 IDH1 knockdown viability, ATP luminescence, 48 h; 2% of 360,000 active; Potency, µM (highest dose often 46.1 µM), usual class: cytotoxic; AID 686971
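In this qHTS, HT-1080 cells depleted of IDH1 are exposed for 48 h at 37 °C to compound titrations. Toxicity is scored from CellTiter-Glo luminescence, with DMSO as full viability and medium alone as none.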
A number is an active result; i = inactive; ? = inconclusive; nt = no result shown. This is a sample that favours compounds with a hit; in the whole collection about 19% have one here. Unless noted, calls come from the whole dose curve; as a rule, active = well fitted curve in the direction sought with a large enough effect; inconclusive = small, poorly fitted or top-dose-only effect, or another doubt; inactive = no such curve, though single readings can be large; an effect the other way counts as inactive or inconclusive.

SMILES	DT40 TDP1 CPT	ELG1 repair inh	IL-1B inflam inh	HT1080NT lethal	TDP1 cell noCPT	HT1080 IDH1KD tx
N#Cc1c(-c2ccccc2)nc(SCc2ccc(Cl)cc2)[nH]c1=O	i	i	-54	i	i	i
NC1=NC2(CCCCC2)N=C(Nc2ccc(Br)cc2)N1	?	?	-102	i	?	i
CCN(C(=O)C1CCCN1S(=O)(=O)c1ccc2c(c1)n(C)c(=O)c(=O)n2C)c1ccccc1 (stereo not given)	i	i	i	i	i	i
CC(=O)N1CCN=C1SCc1ccc(C)cc1	i	i	i	i	i	i
NC(=O)/C(N=Nc1ccccc1)=N/Nc1ccccc1	18µM	i	i	i	?	i
COc1ccc2c(c1)Cc1sc(NC(=O)c3ccc(Cl)cc3)nc1-2	21µM	nt	nt	nt	13µM	nt
O=C(CCSc1ccc(F)cc1)Nc1ccc(-n2cnnn2)cc1	?	18µM	i	i	?	i
O=C(CCc1nnc(CCCc2ccccc2)o1)NCC(F)(F)F	i	?	i	i	i	i
CC(C)CNC(=O)c1ccccc1N(Cc1ccccc1)S(C)(=O)=O	i	i	i	i	i	i
CCc1cc(C(=O)NCC(c2ccco2)N2CCCCC2)sc1C (stereo not given)	?	i	i	i	15µM	i
CC(C)NC(=O)C1(C)CN(S(C)(=O)=O)CC(=O)N1CCc1ccccc1F (stereo not given)	i	nt	i	i	i	i
COCCCN(C(=O)c1ccco1)c1nc(-c2ccc(OC)cc2)cs1	16µM	?	i	i	21µM	i
O=C(COC(=O)c1ccc(F)cc1)NC1CC1	i	i	i	i	i	i
IC(I)I	i	nt	nt	nt	?	nt
COc1ccccc1CNCC(=O)N1CC(=O)Nc2ccccc21	i	i	i	i	i	i
CC[C@@]1(O)C(=O)OCc2c1cc1n(c2=O)Cc2cc3c(CN(C)C)c(O)ccc3nc2-1	0.15µM	nt	-103	1.2µM	0.18µM	2.1µM
O=C(CC1(O)C(=O)N(CCc2ccccc2)c2ccc(Br)cc21)c1ccccc1O (stereo not given)	5.17µM	nt	nt	nt	5.8µM	nt
O=C(CN1CCCCCC1)Nc1nc2ccccc2s1	i	nt	i	i	i	i
CC(C)C[C@H]1CN(CCCC[C@@H]2CNC(=O)C(=O)N2Cc2ccccc2)C(=O)C(=O)N1CCc1ccc(O)cc1	i	nt	i	i	i	i
Cc1c(CC(=O)O)c(=O)oc2cc(OCc3ccc(Br)cc3)ccc12	i	i	i	i	i	i
COc1ccc(N(C2=NCCCS2)S(=O)(=O)c2ccc(C(C)(C)C)cc2)cc1	i	i	i	i	?	i
CC1=C(C(=O)OCc2ccccc2)C(c2ccc([N+](=O)[O-])cc2)NC(=O)N1C (stereo not given)	i	i	i	i	i	i
O=C(c1ccccc1)c1ccc(N2CCN(C(=O)c3ccc(F)cc3F)CC2)c(F)c1	23.1µM	nt	?	i	?	i
COC(=O)Oc1ccc(/C=N/NC(=O)CSCc2ccc(Cl)cc2)cc1OC	26µM	i	i	i	12µM	i
S=C(NCc1ccccc1)NCc1ccc(Cl)cc1	?	i	i	i	i	i
COC(=O)c1ccccc1NC(=O)c1ccc(COc2cc(C)cc(C)c2)o1	?	i	i	i	23µM	i
Cc1nc(N2CCN(Cc3ccc4c(c3)OCO4)CC2)c2oc3ccccc3c2n1	7.3µM	nt	?	?	9.2µM	?
NC(=O)C1CC(=O)N(c2ccc(OCc3ccc(Cl)cc3Cl)cc2)C1 (stereo not given)	i	?	i	i	i	i
